# Sampled rows, rich in hits. Any-hit rate of the full collection: about 1.5%.
# MbtI inh: MbtI salicylate synthase inhibitors, primary screen, biochemical, fluorescence intensity | P9WFX0 | purified MbtI enzyme, fluorescence intensity read-out | inhibition, % (no concentration beside the values) | actives 0.89% (n = 100,000); in the data active means inhibition mostly above about 56%, no sharp cut-off; inactive means mostly below about 77%
# Target sequence (P9WFX0 whole entry, looked up): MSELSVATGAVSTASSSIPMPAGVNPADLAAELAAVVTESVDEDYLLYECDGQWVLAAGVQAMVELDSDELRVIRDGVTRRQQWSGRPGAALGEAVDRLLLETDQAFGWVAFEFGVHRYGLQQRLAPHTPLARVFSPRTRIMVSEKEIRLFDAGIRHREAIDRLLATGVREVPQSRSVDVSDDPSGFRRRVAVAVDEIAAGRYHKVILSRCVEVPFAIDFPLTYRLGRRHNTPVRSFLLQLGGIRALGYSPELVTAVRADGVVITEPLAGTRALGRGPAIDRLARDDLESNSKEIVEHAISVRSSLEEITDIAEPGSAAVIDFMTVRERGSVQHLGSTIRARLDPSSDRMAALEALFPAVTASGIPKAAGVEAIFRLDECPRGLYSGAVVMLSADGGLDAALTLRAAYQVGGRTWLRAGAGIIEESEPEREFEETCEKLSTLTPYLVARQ
# PV pol inh: poliovirus RdRp elongation inhibitors, primary screen, biochemical, fluorescence polarization, total intensity. % elongation, % (compound at 16.7 µg/mL). Genome polyprotein (Poliovirus type 1 (strain Mahoney)), P03300. poliovirus polymerase elongation; hits give low values. actives 0.66% (n = 150,000); in the data active means % elongation below about 90%
# MenB inh: M. tuberculosis MenB inhibitors, primary screen, biochemical, absorbance. actives 0.43% (n = 100,000). 1,4-dihydroxy-2-naphthoyl-CoA synthase (Mycobacterium tuberculosis (strain ATCC 25618 / …. inhibition, % (concentration not given with the values). MenB enzyme assay, absorbance read-out; in the data active means inhibition above about 21%, passing the limit was not always enough
# * = called active by the depositor; i = inactive; . = not tested or not shown.
SMILES,MbtI inh,PV pol inh,MenB inh
CC(=O)N1CCc2ccccc2C1,.,103,5
O=C(NCN1CCOCC1)c1cccnc1,0,104,-19
COc1cccc(CNC(=O)c2nnc(CS(=O)(=O)c3ccccc3)o2)c1,-7,103,-10
O=C(Cc1n[nH]c(=O)c2ccccc12)Nc1ccccc1C(=O)NC1CCCC1,-14,105,-7
O=C(NC1CCCC1)c1ccc2ncsc2c1,3,106,3
CCc1ccc(NC(=O)CC(C)S(=O)(=O)c2ccc3c(c2)CCN3C(C)=O)cc1 (stereo unspecified),-10,103,5
Cc1cc(NS(=O)(=O)c2ccc(NC(=S)NCc3ccccc3)cc2)no1,-9,101,-2
O=C(Nc1ccc(N2CCOCC2)c2nonc12)c1ccco1,1,99,-3
O=C(Cn1cnc2sccc2c1=O)NC1CCS(=O)(=O)C1 (stereo unspecified),-2,103,-6
Cc1ccc(C)c(NC(=O)CCn2ccc(C)n2)c1,-15,102,-16
O=C(O)CCN1Cc2ccccc2C1=O,.,96,7
C=CCN(CC=C)C(=O)c1cccc(OC)c1,.,105,1
COc1ccc(CSc2nnc(C)s2)cc1F,0,102,56*
CCOC(=O)C1=C(C)NC(SCC(N)=O)=C(C#N)C1C1CC=CCC1 (stereo unspecified),-5,97,-13
Cc1ccc2nc(SCC(N)=O)oc2c1,3,101,33*
CC1Cc2ccccc2O1 (stereo unspecified),-2,99,-22
NC(=O)CCN1CCCC1C(N)=O (stereo unspecified),-10,111,8
O=C(CN1CCC(N2CCCCC2)CC1)NC12CC3CC(CC(C3)C1)C2,0,101,-34
COc1ccc2c(c1)cc1n2CCN2CCN=C12,-2,100,-3
CSc1nnc(COc2ccc(Br)cc2)n1Cc1ccccc1,-23,100,11
Cc1cc(C)n(C(=O)c2ccoc2C)n1,-1,100,36*
Cc1cccc(-c2noc(CNC(=O)C34CC5CC(CC(C5)C3)C4)n2)c1,-4,102,11
NCCc1c[nH]c2ccccc12,-15,99,-4
CCc1ccccc1N1C(=N)SC2CS(=O)(=O)CC21 (stereo unspecified),2,99,1
O=C(CSc1cccc[n+]1[O-])c1ccco1,0,104,-15
SMILES,MbtI inh,PV pol inh,MenB inh
NS(=O)(=O)c1ccc(CCNC(=O)CN2CCNC(=O)C2)cc1,-46,99,-14
CC(C)Cc1ccc(CC(=O)O)cc1,89,80*,-48
CCc1ccc(NC(=O)NC2CCN(Cc3ccccc3)CC2)cc1,-11,103,-34
O=S(=O)(/N=c1/cc(-c2ccccc2)ss1)c1ccccc1,.,100,-2
Cn1c(Cc2nnc(NC3CCCCC3)s2)nc2ccccc21,-5,102,-24
CN(CC(=O)O)C(=S)c1ccccc1,54*,76*,5
O=C1C(SCCO)=C(SCCO)C(=O)c2ccccc21,91*,99,20
Cc1ccc(C(=O)CSc2cccc[n+]2[O-])cc1,69*,100,.
Cc1cc(C)cc(OCC(=O)NC2CCCCC2C)c1 (stereo unspecified),-1,.,-19
CC12C=CC(O1)C1C(=O)N(c3ccccc3Cl)C(=O)C12 (stereo unspecified),66*,103,.
S=C(c1ccc(-c2ccc(Cl)cc2)o1)N1CCOCC1,77*,99,-30
COc1ccc(Cn2c(=O)[nH]c3cc(C(=O)NC4CCN(Cc5ccccc5)CC4)ccc32)cc1,7,104,30*
Cc1sc2ncnc(N)c2c1C,i,67*,-15
NC(=S)NN=C1C2CC3CC(C2)CC1C3,51,82*,-20
C1=C(C23CC4CC(CC(C4)C2)C3)SC2=NCCN12,69*,99,-7
Cc1ccc(C(=O)N/C(=C/c2ccccc2)C(=O)NCc2ccco2)cc1,-22,102,46*
CCC(C)(C)c1nnc(N)s1,99*,96,5
CN1C(=O)/C(=C/c2cn(CC(=O)N3CCCC3)c3ccccc23)C(=O)NC1=S,-8,99,-5
O=C1CCCN1c1ccc(S(=O)(=O)Nc2cccc(CCc3ccccn3)c2)cc1,-12,.,.
